Results filed as inconclusive are left out. Calls of active or inactive are those of the source. Calls come from the whole dose curve; as a rule, active = well fitted curve in the direction sought with a large enough effect; inconclusive = small, poorly fitted or top-dose-only effect, or another doubt; inactive = no such curve, though single readings can be large; an effect the other way counts as inactive or inconclusive. Where a SMILES comes first, the peptide text is derived from it. [ ]: non-standard residue; d: D form. pGlu = O=C1CC[C@@H](C(=O)O)N1
Assays:
[1] = qHTS of pediatric cancer cell lines to identify multiple opportunities for drug repurposing: Primary screen for DAOY cells (AID 1347090); note: series mostly up to about 46 µM; nearly all actives have a fitted effect of over 55% in size
In short: (§1)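 Eight- or eleven-point concentration series, 48 h treatment at 37 degrees C in growth media; readout CellTiter-Glo luminescence. Potency and efficacy were taken from the concentration-response curves.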

[2] = qHTS of pediatric cancer cell lines to identify multiple opportunities for drug repurposing: Primary screen for SJ-GBM2 cells (AID 1347091)
In short: as §1

[3] = qHTS of pediatric cancer cell lines to identify multiple opportunities for drug repurposing: Primary screen for A673 cells (AID 1347092); note: nearly all actives have a fitted effect of over 45% in size
In short: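 Cell viability of A673 measured by CellTiter-Glo ATP luminescence after 48 hours compound exposure. Dilution series spanned 0.78 nM to 46 µM (MIPE, 11-point) or 0.59 nM to 46 µM (NPC, 8-point); bortezomib 2.3 uM positive control.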

[4] = qHTS of pediatric cancer cell lines to identify multiple opportunities for drug repurposing: Primary screen for SK-N-MC cells (AID 1347093); note: series mostly up to about 46 µM
In short: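 Metabolically active cells were quantified by ATP-dependent luminescence (CellTiter-Glo, 15 min at room temperature) following 48 h treatment. Cells had been plated at 500-1,000 per well and settled for 5 h beforehand.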

[5] = qHTS of pediatric cancer cell lines to identify multiple opportunities for drug repurposing: Primary screen for BT-37 cells (AID 1347094); note: potency is the fitted concentration of half-maximal effect
In short: (§2)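 Cells seeded at 500-1,000 cells/well in growth media, rested 5 hours at 37 degrees C, 5% CO2, then dosed; MIPE compounds at 11-point (from 0.78 nM) and NPC at 8-point (from 0.59 nM) final concentrations. Viability by CellTiter-Glo luminescence after 48 hours.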

[6] = qHTS of pediatric cancer cell lines to identify multiple opportunities for drug repurposing: Primary screen for NB-EBc1 cells (AID 1347095)
In short: as §2

[7] = qHTS of pediatric cancer cell lines to identify multiple opportunities for drug repurposing: Primary screen for U-2 OS cells (AID 1347096); note: nearly all actives have a fitted effect of over 50% in size
In short: (§3)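 Cells (500-1,000/well) in growth media were settled 5 h at 37 degrees C, then given compounds for 48 h. Viability was read as CellTiter-Glo luminescence. Primary runs used MIPE at 11 points (0.78 nM-46 µM) and NPC at 8 points (0.59 nM-46 µM); follow-ups used 11 points.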

[8] = qHTS of pediatric cancer cell lines to identify multiple opportunities for drug repurposing: Primary screen for SK-N-SH cells (AID 1347098);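 note: DMSO served as neutral control and bortezomib at 2.3 µM as positive control; nearly all actives have a fitted effect of over 65% in size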
In short: (§4)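 Cells (500-1,000/well) rested 5 h, then received compounds for 48 h; metabolically active cells were measured by CellTiter-Glo luminescence. Final concentrations spanned up to 46 µM (MIPE, 11-point) or 0.59 nM-46 µM (NPC, 8-point) in primary screens, 11-point in follow-ups.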

[9] = qHTS of pediatric cancer cell lines to identify multiple opportunities for drug repurposing: Primary screen for NB1643 cells (AID 1347099); note: nearly all actives have a fitted effect of over 50% in size
In short: as §2

[10] = qHTS of pediatric cancer cell lines to identify multiple opportunities for drug repurposing: Primary screen for LAN-5 cells (AID 1347100)
In short: as §3

[11] = qHTS of pediatric cancer cell lines to identify multiple opportunities for drug repurposing: Primary screen for BT-12 cells (AID 1347101); note: nearly all actives have a fitted effect of over 25% in size
In short: as §4

[12] = qHTS of pediatric cancer cell lines to identify multiple opportunities for drug repurposing: Primary screen for Rh18 cells (AID 1347102); note: nearly all actives have a fitted effect of over 65% in size
In short: as §3

[13] = qHTS of pediatric cancer cell lines to identify multiple opportunities for drug repurposing: Primary screen for OHS-50 cells (AID 1347103); note: nearly all actives have a fitted effect of over 40% in size
In short: as §4

[14] = qHTS of pediatric cancer cell lines to identify multiple opportunities for drug repurposing: Primary screen for RD cells (AID 1347104); note: nearly all actives have a fitted effect of over 55% in size
In short: as §2

[15] = qHTS of pediatric cancer cell lines to identify multiple opportunities for drug repurposing: Primary screen for MG 63 (6-TG R) cells (AID 1347105); note: nearly all actives have a fitted effect of over 50% in size
In short: as §2

[16] = qHTS of pediatric cancer cell lines to identify multiple opportunities for drug repurposing: Primary screen for control Hh wild type fibroblast cells (AID 1347106);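 note: series mostly up to about 46 µM; a drop in luminescence marks cytotoxicity and a rise apparent proliferation; nearly all actives have a fitted effect of over 55% in size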
In short: as §3

[17] = qHTS of pediatric cancer cell lines to identify multiple opportunities for drug repurposing: Primary screen for Rh30 cells (AID 1347107); note: series mostly up to about 46 µM; nearly all actives have a fitted effect of over 75% in size
In short: as §3

[18] = qHTS of pediatric cancer cell lines to identify multiple opportunities for drug repurposing: Primary screen for Rh41 cells (AID 1347108);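 note: series mostly up to about 46 µM; luminescence drop marks cytotoxic hits; nearly all actives have a fitted effect of over 70% in size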
In short: as §2

[19] = qHTS of pediatric cancer cell lines to identify multiple opportunities for drug repurposing: Primary screen for Saos-2 cells (AID 1347097); note: nearly all actives have a fitted effect of over 40% in size
In short: as §2

[20] = qHTS of pediatric cancer cell lines to identify multiple opportunities for drug repurposing: Confirmatory screen for A673 cells (AID 1347110);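 note: cells exposed to compound for 48 h before the viability read; nearly all actives have a fitted effect of over 65% in size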
In short: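 Viability was read as ATP luminescence (CellTiter-Glo) after 48 h of compound exposure at 37 C in A673 cells seeded at 500-1,000/well. Titrations reached 46 uM final, with 11 points in the confirmatory screen. Concentration-response curves were fitted directly.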

Measured: Potency

CCC(C(=O)NC(=O)NC(C)=O)c1ccccc1 (centres undefined)
not listed: [19] | [20]
inactive: all other assays above

O=C1CC2(CCCC2)CC(=O)N1CCNCC1COc2ccccc2O1 (centres undefined)
not listed: [14] | [19] | [20]
inactive: all other assays above

O=C(c1ccco1)N1CCNCC1
not listed: [19] | [20]
inactive: all other assays above

Nc1ncnc2nc[nH]c12
not listed: [13] | [19] | [20]
inactive: all other assays above

C[C@@H]1CCC[C@H](C)N1CCCC(O)(c1ccccc1)c1ccccn1 (some centres undefined)
not listed: [19] | [20]
inactive: all other assays above

CC(=O)O[C@H]1CC[C@@]2(C)C(=CC[C@@H]3[C@@H]2CC[C@]2(C)C(C(C)=O)=CC[C@@H]32)C1
not listed: [19] | [20]
inactive: all other assays above

CCn1ccc(NS(=O)(=O)c2ccc(N)cc2)nc1=O
not listed: [10] | [12] | [17] | [20]
inactive: all other assays above

OCCc1ccccc1
not listed: [8] | [20]
inactive: all other assays above

Brc1ccccc1-c1ccccc1
not listed: [10] | [12] | [20]
inactive: all other assays above

CC(CC(C#N)(c1ccccc1)C(C)C)N(C)C (centres undefined)
not listed: [19] | [20]
inactive: all other assays above

O=C(O)c1cn(C2CC2)c2cc(Cl)c(F)cc2c1=O
not listed: [19] | [20]
inactive: all other assays above

CCNC(=O)[C@@H]1CCCN1C(=O)[C@H](CCCN=C(N)N)NC(=O)[C@H](CC(C)C)NC(=O)CNC(=O)[C@H](Cc1ccc(O)cc1)NC(=O)[C@H](CO)NC(=O)[C@H](Cc1c[nH]c2ccccc12)NC(=O)[C@H](Cc1cnc[nH]1)NC(=O)[C@@H]1CCC(=O)N1 ([pGlu]HWSYGLRP-NHEt)
not listed: [14] | [15] | [19] | [20]
inactive: all other assays above

CCN(CC)CC(=O)Nc1c(C)cccc1C(=O)OC
not listed: [18] | [19] | [20]
inactive: all other assays above

CC(COc1ccccc1)NN (centres undefined)
not listed: [17] | [19] | [20]
inactive: all other assays above

O=[N+]([O-])c1cncn1CCN1CCOCC1
not listed: [15] | [19] | [20]
inactive: all other assays above

Nc1ccc(C(=O)N2CC3CC(CN(Cc4ccccc4)C3)C2)cc1
not listed: [10] | [12] | [15] | [18] | [20]
inactive: all other assays above

COc1cc(/C=C/C(N)=O)cc(OC)c1OC
active: [5] 1 nM
not listed: [9]
inactive: all other assays above

CCOC(=O)c1ccc(OCCN2C[C@H](O)[C@@H](O)[C@H](O)[C@H]2CO)cc1
not listed: [19] | [20]
inactive: all other assays above

O=c1[nH]c(=O)n([C@H]2O[C@H](CO)[C@@H](O)[C@@H]2O)cc1/C=C\Br
not listed: [19] | [20]
inactive: all other assays above

CC(Oc1c(Cl)cccc1Cl)C1=NCCN1 (centres undefined)
not listed: [8] | [10] | [13] | [20]
inactive: all other assays above

COC(=O)c1ccc(NC(C)=O)cc1OC
not listed: [19] | [20]
inactive: all other assays above

O=C1CCCc2c(O)cccc21
not listed: [19] | [20]
inactive: all other assays above

CC1(C)OC(=O)Nc2ccc(Br)cc21
not listed: [13] | [19] | [20]
inactive: all other assays above

CC1(C)S[C@@H]2[C@H](NC(=O)C(c3ccccc3)S(=O)(=O)O)C(=O)N2[C@H]1C(=O)O (some centres undefined)
not listed: [19] | [20]
inactive: all other assays above

COc1c(N2C[C@@H]3CCCN[C@@H]3C2)c(F)cc2c(=O)c(C(=O)O)cn(C3CC3)c12
not listed: [14] | [19] | [20]
inactive: all other assays above

Nc1ccc([N+](=O)[O-])c(C(F)(F)F)c1
not listed: [8] | [13] | [20]
inactive: all other assays above

O=C1[C@@H]2[C@H]3CC[C@H](C3)[C@@H]2C(=O)N1CCCCN1CCN(c2ncccn2)CC1
not listed: [8] | [20]
inactive: all other assays above

Cc1ccc(-c2ccccc2C#N)cc1
not listed: [19] | [20]
inactive: all other assays above

C[C@]12CCC(=O)C=C1CC[C@@H]1[C@@H]2[C@@H](O)C[C@@]2(C)[C@H]1CC[C@]2(O)C(=O)COC(=O)CCC(=O)O
not listed: [9] | [14] | [15]
inactive: all other assays above

From PubChem BioAssay (NCATS)
